Source: the supplement of paper PMC12636033
± gives the standard deviation of the averaged measurements. Whole data set: some 33,000 sequences, median “E-score (rank enrichment, -0.5 to 0.5)” near -0.0075, cut for the highest 2% near 0.23. This excerpt belongs to a sample that is enriched for the highest values.

System: WT Max(13-93) synthetic (M65Nle)
Assay: PBM 8-mer E-score (E-score (rank enrichment, -0.5 to 0.5)); higher = stronger preferential binding
Method: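 Protein binding microarray (universal PBM chip covering all 10-mers in fixed probe flanks) with chemically synthesized human Max(13-93) bHLH-LZ analogs (not full-length Max) bearing noncanonical residues (hArg, Tha, Aib, Nle at 65) and aromatic Cys staples. Read-out per 8-mer (and its reverse complement): E-score (rank-based enrichment, -0.5 to 0.5) and Z-score of median probe intensity.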

Sequence	PBM 8-mer E-score
CGCGATGA	-0.0499 ± 0.057
AGCGGAGG	-0.124 ± 0.11
CGCGGTTA	-0.0113 ± 0.021
ACATGGCC	0.232 ± 0.14
TCTACAAA	0.0553 ± 0.18
GTATGTGA	-0.0439 ± 0.13
ATGGCGAA	0.104 ± 0.068
CTATGTCA	0.0959 ± 0.026
CACGCGTG	0.349 ± 0.015
CTCGAAAG	-0.184 ± 0.043
ATATGTGC	0.181 ± 0.014
CCATGCAC	0.0862 ± 0.038
GCACATGC	0.251 ± 0.032
CGTTAGGC	0.0594 ± 0.11
CGGAAAGC	-0.0958 ± 0.16
GTATGTCA	0.246 ± 0.028
ACAATGTC	0.108 ± 0.095
ACATCATG	-0.0233 ± 0.006
GAGCATGA	0.205 ± 0.03
ATACGCAC	0.0776 ± 0.052
ACATGCAC	0.244 ± 0.065
TCGTGACA	0.0356 ± 0.012
CGGTCCAA	-0.19 ± 0.19
AGGCCCAA	-0.118 ± 0.037
AAAACCTA	0.259 ± 0.038

Sequence	PBM 8-mer E-score
CGTTGCCA	0.0775 ± 0.02
GACAACCC	0.0334 ± 0.15
ATTAAGTC	0.2923 ± 0.0026
ATATGATA	0.302 ± 0.013
AACCGTTC	-0.064 ± 0.11
ACGCGTGC	0.244 ± 0.02
CACGCGAG	0.0779 ± 0.018
GTATATAA	0.102 ± 0.091
ACCGCGCT	-0.146 ± 0.012
CCACCTGG	0.0162 ± 0.071
CTATTACC	-0.0563 ± 0.029
ACATGAGA	0.146 ± 0.056
ATGCATCA	0.254 ± 0.0073
GATGCGTA	0.0564 ± 0.052
AGACATCT	0.0328 ± 0.02
GCATATGA	0.138 ± 0.034
CACGTGGG	0.4865 ± 0.00015
ACGTGTTC	0.278 ± 0.11
ACAGTGTG	0.116 ± 0.011
GTATGACA	0.245 ± 0.062
CTATTATA	0.0186 ± 0.0034
ACCCGAAC	-0.0582 ± 0.096
CGTAAGCC	0.0338 ± 0.0056
CATGTTTA	0.302 ± 0.07
ACACGACA	0.289 ± 0.1

Sequence	PBM 8-mer E-score
GGTTCCTA	-0.109 ± 0.046
CACGCGTA	0.165 ± 0.036
ATGCTTAA	0.189 ± 0.046
CATAACAC	0.236 ± 0.016
ATAGGCGG	0.057 ± 0.12
ATTAATTC	0.159 ± 0.18
ATGGACAA	0.0228 ± 0.022
ATGGTGCA	0.264 ± 0.074
ATCTTCAG	0.0326 ± 0.1
CACATCCG	-0.176 ± 0.045
GGTTATTA	0.126 ± 0.0068
AGATGCAA	0.152 ± 0.13
CATGTAAA	0.203 ± 0.052
GCATGGCC	0.0853 ± 0.066
CAATTATA	0.137 ± 0.059
GATCCAGC	-0.241 ± 0.017
GTTTAAAC	0.254 ± 0.0084
ACATGCAT	0.302 ± 0.039
CGACGTGA	0.0688 ± 0.0071
ATAACCGA	-0.0219 ± 0.011
CCCTAAGC	-0.152 ± 0.068
GATTATTA	0.146 ± 0.14
TAACATAA	0.244 ± 0.0065
CATGCTGG	0.314 ± 0.04
AAGTTAAC	0.18 ± 0.0042

Sequence	PBM 8-mer E-score
ACTAAGAC	-0.0588 ± 0.021
TACGAGTA	0.173 ± 0.023
CTTTAAAC	0.143 ± 0.0068
ACTGTCCT	-0.0581 ± 0.038
GTGTCATA	0.291 ± 0.0065
CGCATCAG	-0.138 ± 0.15
GTATTCAC	0.0929 ± 0.016
CAGAATAG	0.0142 ± 0.048
AAGCATAC	0.105 ± 0.023
ACCGGAGT	-0.185 ± 0.077
CCGTGGTC	-0.211 ± 0.023
CACATACG	0.0417 ± 0.11
ATCACACC	0.0527 ± 0.072
AATTTCTA	0.172 ± 0.047
ACCGTAAT	-0.00988 ± 0.068
AGCATGGG	0.128 ± 0.096
ATTATATG	0.176 ± 0.035
AAGCATGA	0.152 ± 0.064
GAATGTAA	0.163 ± 0.13
AACTTGCA	0.193 ± 0.046
ACTAACCT	0.0869 ± 0.06
CCGTTTAC	0.0331 ± 0.077
ATATATAT	0.0942 ± 0.12
CCATAACG	-0.0417 ± 0.027
TATTTGAA	0.0846 ± 0.018

Sequence	PBM 8-mer E-score
ATTTATAC	0.188 ± 0.078
AGTGGCAC	0.0667 ± 0.064
CCGTGCGC	0.0359 ± 0.14
ACAGCATC	0.0804 ± 0.099
AAGGAGGA	-0.0623 ± 0.0073
AAATGTGT	0.224 ± 0.085
AGACGTGC	-0.0899 ± 0.02
TAATGACA	0.256 ± 0.013
CAGTCTGC	-0.0522 ± 0.01
GTCGCCGA	-0.0844 ± 0.015
ATGAATGC	0.114 ± 0.14
ATGGTGCG	-0.0696 ± 0.06
AATGCGAA	0.03 ± 0.03
AAGACGGA	-0.127 ± 0.033
TCATGCGA	0.034 ± 0.055
AACAATAA	0.213 ± 0.15
ATGACACG	0.298 ± 0.039
AATGTGTC	0.0393 ± 0.0075
CATCTCTA	-0.0266 ± 0.00032
ATAACGTC	0.136 ± 0.042
ACATACAC	0.139 ± 0.048
ATCATCAC	0.0578 ± 0.072
ACACATCT	0.0507 ± 0.12
GAAAACGA	0.0526 ± 0.057
AGAGTACG	-0.124 ± 0.0062

Sequence	PBM 8-mer E-score
GAGCGCTA	-0.0703 ± 0.047
AATAATGC	0.245 ± 0.095
CACATGAC	0.317 ± 0.0056
GACGTGGA	-0.0291 ± 0.023
CAGGGGTC	-0.0985 ± 0.052
AACGCGGA	-0.0101 ± 0.013
AGCCGCTA	-0.263 ± 0.022
CTAATCAG	0.027 ± 0.0044
TAGGCACA	0.0603 ± 0.0065
CTGCCAAC	-0.111 ± 0.013
CCGTGGAC	-0.137 ± 0.023
AACGCGTC	-0.0583 ± 0.0094
AAATTAAA	0.198 ± 0.044
CGGAACAC	-0.0883 ± 0.0097
GAAGTTCC	-0.122 ± 0.051
CATTAGTA	0.0683 ± 0.015
GTGCCACA	-0.00257 ± 8.5e-05
CGTTCGAC	-0.123 ± 0.034
CACGTGCA	0.4864 ± 0.0015
GCATGATA	0.273 ± 0.01
ATACTAAC	0.159 ± 0.022
ATTGAAAA	0.254 ± 0.087
AATACATA	0.211 ± 0.11
AATTATCC	0.0573 ± 0.0067
GAGATAAC	0.104 ± 0.025

Sequence	PBM 8-mer E-score
CCGTCTGC	-0.0961 ± 0.0095
ACAATGAT	0.241 ± 0.024
ACGCATGA	0.127 ± 0.021
GTTAAATA	0.257 ± 0.1
CCCGTGAG	-0.0893 ± 0.044
ATGTGTGG	0.148 ± 0.055
TGCGTTAA	-0.0126 ± 0.025
ATAGAGTC	-0.13 ± 0.093
AACCCAAG	0.00894 ± 0.087
AAAAATGA	0.2619 ± 0.0016
GCCAGATA	-0.00267 ± 0.056
ATCCACAT	0.287 ± 0.022
CGCTGGCC	-0.289 ± 0.025
CTGTCTGA	0.00168 ± 0.0099
ACATATAA	0.309 ± 0.078
GATCATAA	0.156 ± 0.094
AACAATAG	-0.112 ± 0.17
ACATAAAA	0.192 ± 0.085
AATATGCG	0.0644 ± 0.011
GTTTTGTA	0.248 ± 0.031
ATGATTAA	0.0011 ± 0.15
CAAAACAA	0.129 ± 0.06
AGTAGCTA	0.178 ± 0.057
CAATCACC	0.0883 ± 0.0053
AAGACACA	0.0963 ± 0.021
